# Source: PubChem
# Only some compounds are listed: those with a hit (about 19% of all), similar ones and a draw of the others.
# DT40 TDP1 CPT – DT40-hTDP1 cell growth loss with CPT. chicken DT40 Tdp1-/-;hTDP1 cells + 20 nM CPT, ATP luminescence, 48 h. Potency, µM (doses to about 46.2 µM), inactives show at the top dose activity change, negative = growth inhibition, hits mostly inhibitors. 12% of 420,000 active. AID 686979; further: potency means the concentration at half of the fitted maximal effect; on the % scale 0 is the no-effect control and ±100 the full control effect; nearly all actives have a fitted effect of over 55% in size
#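 Cell growth measured by CellTiter-Glo luminescence after a minimum 48 h, 37 C compound exposure with 20 nM CPT in Tdp1-knockout DT40 cells stably expressing hTDP1, seeded 400/well; qHTS titration format.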
# TGFb inhibitor – inhibitors of TGF-b signaling; HepG2 CAGA-GFP TGF-b/SMAD3 reporter, GFP fluorescence, 18 h; TGF-beta stimulated, 500 pg/mL final; Potency, µM (highest dose often 46.1 µM), for inactives: at the highest dose activity, negative = inhibition, hits mostly inhibitors; 1.2% of 410,000 active; further: potency means the concentration at half of the fitted maximal effect; on the % scale 0 is the no-effect control and ±100 the full control effect; nearly all actives have a fitted effect of over 65% in size
#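 HEPG2 CAGA-GFP reporter cells (1000/well, DMEM with 1% FBS) received compounds, then recombinant TGF-beta at 500 pg/mL final for 18 hours at 37 degrees C. Per-cell GFP summed per well was normalised to unstimulated and stimulated DMSO controls before curve fitting.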
# S-ASM inh – inhibitors of human secretory acid sphingomyelinase. P17405. placental ASM, HMU-PC fluorogenic substrate, 60 min. Potency, µM (highest dose often 57.5 µM), for inactives: top-dose activity change, negative = inhibition, hits mostly inhibitors. 0.006% of 340,000 active. AID 504937; further: potency means the concentration at half of the fitted maximal effect
# Target sequence (P17405 47-631 limits assumed): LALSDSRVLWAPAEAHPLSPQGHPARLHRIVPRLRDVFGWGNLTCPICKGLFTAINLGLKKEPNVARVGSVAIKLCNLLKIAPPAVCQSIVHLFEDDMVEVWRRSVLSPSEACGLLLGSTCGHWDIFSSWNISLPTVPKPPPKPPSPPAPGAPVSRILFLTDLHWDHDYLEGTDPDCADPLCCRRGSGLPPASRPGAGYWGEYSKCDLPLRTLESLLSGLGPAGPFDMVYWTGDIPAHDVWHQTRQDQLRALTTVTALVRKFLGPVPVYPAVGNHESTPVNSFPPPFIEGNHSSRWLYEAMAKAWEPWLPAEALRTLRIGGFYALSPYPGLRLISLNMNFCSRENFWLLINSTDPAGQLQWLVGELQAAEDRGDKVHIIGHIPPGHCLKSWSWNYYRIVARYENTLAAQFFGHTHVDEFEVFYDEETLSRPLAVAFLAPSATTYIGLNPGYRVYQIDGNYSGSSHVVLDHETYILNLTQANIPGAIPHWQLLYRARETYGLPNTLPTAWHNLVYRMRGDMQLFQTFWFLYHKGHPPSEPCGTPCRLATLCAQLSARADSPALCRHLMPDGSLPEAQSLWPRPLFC
#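 Human placenta-derived ASM enzyme was preincubated with compound for 10 minutes at room temperature, then given fluorogenic substrate HMU-PC0 (9 uM final) for 60 minutes at 37 °C; a pH 10 stop preceded fluorescence reading at Ex 386/Em 447 nm.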
# HepG2 tox – counter-screen for TGF-b inhibitors: cytotoxicity in HepG2 cells. Potency, µM (series often up to 46.1 µM), without a hit: at the top dose activity change, negative = cytotoxicity, most hits filed as cytotoxic. HepG2 CAGA-GFP viability, ATP luminescence, 18 h. 0.76% of 410,000 active; further: potency means the concentration at half of the fitted maximal effect
#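 CellTiter-Glo luminescence gave cytotoxicity after 18 hours at 37 degrees C. The cells were HepG2 CAGA-GFP in 1% FBS DMEM, stimulated with 500 pg/mL TGF-beta after compound addition. %Activity was normalised to no-cell wells (complete cell-killing) and DMSO (no toxicity), and curves were fitted and classified.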
# DT40 TDP1 no CPT – qHTS for Inhibitors of human tyrosyl-DNA phosphodiesterase 1 (TDP1): qHTS in cells in absence of CPT; DT40 Tdp1-/- hTDP1 cells, no CPT, ATP luminescence, 48 h; Potency, µM (series often up to 46.2 µM), inactives show top-dose activity change, negative = growth inhibition, most hits filed as inhibitors; 15% of 420,000 active; AID 686978, 2013; further: potency means the concentration at half of the fitted maximal effect; on the % scale 0 is the no-effect control and ±100 the full control effect; nearly all actives have a fitted effect of over 55% in size
#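 Chicken DT40 Tdp1-/- cells stably complemented with human TDP1 were seeded at 400 cells/well with DMSO in place of 20 nM camptothecin. After compound pinning, cells grew at least 48 hr at 37 °C; viability read by CellTiter-Glo luminescence.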
# IL-1B inflam inh – inhibitors of inflammasome signaling (IL-1 beta secretion); THP-1 LPS/ATP IL-1B secretion, AlphaLISA, 16 h; active compounds read low; activity change, % at 57.5 µM; 4.7% of 360,000 active; AID 743279; in the data active means activity change below about -50%; inconclusive means mostly about -30% to -49%; further: on the % scale 0 is the no-effect control and ±100 the full control effect
#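 THP-1 cells pretreated 1 hr with compounds (up to 57.5 uM final), then stimulated with LPS (250 ng/mL final) plus ATP (1.25 mM final); secreted IL-1B measured by AlphaLISA after 16 hr, decreased signal indicating inhibition.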
# * marks the source's active call; other numbers are inactive results; ? = inconclusive; . = no result shown; [ ] = remark or other dose. Unless noted, the call rests on the fitted dose curve; in most records, active means well fitted curve in the direction sought with a large enough effect; inconclusive means small, poorly fitted or top-dose-only effect, or another doubt; inactive means no such curve, though single readings can be large; an effect the other way counts as inactive or inconclusive.
SMILES,DT40 TDP1 CPT,TGFb inhibitor,S-ASM inh,HepG2 tox,DT40 TDP1 no CPT,IL-1B inflam inh
O=S1(=O)CCOC[C@H](CC2CCCCC2)N1Cc1ccccc1F,?,?,-6.3%,-13.4%,20µM*,-16.3
Cc1ccc(-c2nc(SCC(=O)NCc3ccco3)c3c(=O)n(C)c(=O)n(C)c3n2)cc1,-6.7%,-5.4%,.,1.4%,-6.6%,.
Cc1ccc(C(=O)c2cc([N+](=O)[O-])ccc2N2CCN(C)CC2)cc1,5.8µM*,11.0%,-8.7%,-20.0%,5.8µM*,0.9
Cc1ccc(S(=O)(=O)N2CCCC2CNC(=O)c2ccc3c(c2)OCO3)cc1 (centres undefined),?,?,7.1%,-8.7%,18.4µM*,-18.5
O=C(NCCCN1CCOCC1)c1cc(-c2ccc(Br)cc2)on1,?,-11.0%,-6.6%,-2.3%,-27.6%,-62.4*
COc1ccc(Nc2nc(NCC3CCCO3)nc(N)c2[N+](=O)[O-])cc1 (centres undefined),?,-2.7%,-6.9%,-0.5%,?,-14.8
COc1cccc(NC(=O)Nc2ccccc2C(N)=O)c1,-29.0%,0.7%,-0.9%,-6.4%,-21.0%,-1.6
Cc1cc2c(cc1C)-n1nnnc1C(N1CCCC1)C(=O)N2 (centres undefined),-15.9%,.,.,.,-28.7%,3.4
Nc1nc(Nc2ccccc2)nc(N2CCOCC2)c1[N+](=O)[O-],-25.6%,2.4%,-0.3%,23.3%,1.1%,-5.9
C=CC(=O)Nc1cc2c(Nc3ccc(F)c(Cl)c3)ncnc2cc1OCCCN1CCOCC1,5.31µM*,.,.,.,4.73µM*,.
COC(=O)CCC(=O)Nc1sc2c(c1C#N)CCCC2,4.61µM*,-6.9%,-3.7%,0.1%,4.61µM*,10.8
CCc1ccc(C(=O)c2cn(CC(=O)Nc3ccc(OC)c(OC)c3)c3ccc(C)cc3c2=O)cc1,1.4%,-31.0%,.,-0.1%,2.7%,.
CSc1cccc(NC(=O)C2CCCN(C(=O)c3cnn(-c4ccc(F)cc4)c3-n3cccc3)C2)c1 (centres undefined),18.4µM*,17.8µM*,.,-26.2%,16.4µM*,.
CCOC(=O)N1CCN(Cc2ccc3c(c2)CN(C(=O)c2ccc4ncccc4c2)CCO3)CC1,-11.0%[9.04 µM],.,.,.,23.1µM*,.
Cc1c(N/C(=N/S(=O)(=O)c2cc([N+](=O)[O-])ccc2Cl)c2ccccc2)c(=O)n(-c2ccccc2)n1C,12.3%,3.7%,2.1%,-9.5%,3.5%,0.0
COc1cc(C(=O)NC(=S)Nc2ccccc2N2CCOCC2)cc(OC)c1OC,18.4µM*,-20.8%,-4.6%,-35.7%,11.6µM*,-15.0
O=C(O)c1ccc(/C=N/NC(=S)NCCN2CCOCC2)cc1,4.9%,-4.7%,3.1%,-6.9%,-18.5%,16.3
COc1ccc(-c2nc(C(=O)Nc3ccc(C(C)=O)cc3)nn2-c2cccc(Cl)c2)cc1,?,-21.5%,.,-20.2%,?,.
CC1CCc2c(sc(/N=C/N(C)C)c2C#N)C1 (centres undefined),?,-8.1%,-1.4%,-25.7%,-20.1%,-63.1*
CC(C)CC(=O)Nc1nnc(S(=O)(=O)N(C)Cc2ccc(Cl)cc2)s1,-8.1%,-4.8%,.,4.4%,-19.9%,.
CCCCN(C(=O)c1ccc(N(C)S(=O)(=O)c2ccc(C)cc2)cc1)c1c(N)n(CCCC)c(=O)[nH]c1=O,10.4%,2.3%,12.5%,-1.2%,?,26.2
CCCCN1C(=N)N([C@@H](C)CN2CCC[C@H]2CN2C(N)=NC[C@@H]2Cc2ccccc2)C[C@H]1[C@H](C)CC,?,-24.7%,2.8%,-4.8%,?,-17.4
